This is a sample that favours compounds with a hit; in the whole collection about 0.58% have one here.
BioA inh = M. tuberculosis BioA enzyme inhibitors, primary screen, biochemical, plate reader, single point, HTS; inhibition, % at 9.99 µM; AID 602481, 2012; purified M. tuberculosis BioA enzyme; 360,000 compounds, 0.096% hits; 7,8-diaminopelargonic acid synthase BioA (Mycobacterium tuberculosis); in the data active means inhibition above about 40%
TcdB GH inh = TcdB glycohydrolase inhibitors, primary screen, biochemical, single point, plate reader; inhibition, % at 9.99 µM; 350,000 compounds, 0.24% hits; TcdB glycohydrolase enzymatic assay; in the data active means inhibition above about 10%
BH1578 lux ind = inducers of Vibrio cholerae quorum light production without autoinducers, primary screen, BH1578 luxS cqsA deficient, single point. V. cholerae BH1578 lux reporter, luminescence, 6 h. activation, % at 18.7 µM. 350,000 compounds, 0.16% hits; in the data active means activation mostly above about 9.7%, no sharp cut-off
Yp Topo-I inh = Yersinia pestis topoisomerase I inhibitors, primary screen, biochemical, cleavage product accumulation, plate reader, single point; Y. pestis Topo-I cleavage product accumulation; activity, % at 10 µM; 360,000 compounds, 0.064% hits; in the data active means activity above about 50%, passing the limit was not always enough
FadD28 FP inh = inhibitors of FadD28 bisubstrate probe binding, primary screen, biochemical, fluorescence polarization, single point | Mycobacterium tuberculosis FadD28 fatty-acid-AMP ligase | inhibition, % at 12.5 µM | AID 588549, 2011 | 360,000 compounds, 0.22% hits; in the data active means inhibition above about 8.5%, passing the limit was not always enough
* hit, by the source's call; i = inactive; · = not tested or not shown; + = active, no number.

SMILES | BioA inh | TcdB GH inh | BH1578 lux ind | Yp Topo-I inh | FadD28 FP inh
O=C(Oc1cccc(Br)c1)c1cccnc1 | -2.4 | · | i | -12.8 | 1.6
CCc1noc(C)c1C(=O)Nc1cc(S(=O)(=O)N2CCOCC2)ccc1OC(C)C | 0.8 | -1.3 | -1.8 | -10.1 | 16.2*
COc1ccccc1NC(=O)c1cc2ccc(O)cc2o/c1=N\O | -0.8 | · | -0.6 | -18.7 | 18.4*
CCCC#Cc1cnc2c(c1)C(=O)N([C@H](C)CO)C[C@@H](C)[C@H](CN(C)C(=O)Nc1ccccc1OC)O2 | -0.1 | 0.8 | · | · | ·
CC(=O)c1ccc2c(c1)C1C=CCC1C(C(=O)O)N2 (stereo not given) | · | 1.2 | -0.2 | -12.9 | 39.5*
COc1ccc(NS(=O)(=O)c2cccc(C(=O)NNC(=O)CNC(=O)c3ccco3)c2)cc1 | 1.3 | -0.9 | -0.7 | 8.8 | -4.4
Cc1cc(O)ccc1N=Cc1c(C(F)(F)F)[nH][nH]c1=O | · | 15.1* | -0.3 | 6.5 | 1.5
C[C@@H]1CN([C@@H](C)CO)C(=O)c2cc(NC(=O)Nc3ccccc3)ccc2O[C@@H]1CN(C)C(=O)Nc1ccc2c(c1)OCO2 | 0.6 | · | · | · | ·
C[C@@H]1CN([C@H](C)CO)C(=O)c2cccc(NC(=O)C3CCCCC3)c2O[C@H]1CN(C)Cc1ccc(C(=O)Nc2ccccc2N)cc1 | 0.0 | -1.0 | · | · | ·
COc1ccc(-c2ccc3c(c2)[C@@H]2[C@@H](CCN2C(=O)Cc2cccnc2)[C@@H](CO)N3C)cc1 | 29.1 | 1.7 | · | · | ·
O=C(N/N=C/C(Cl)=C\c1ccccc1)c1cnccn1 | 45.3* | · | i | -7.2 | -0.9
O=C(O)c1cc(-c2ccc(/C=N/Nc3ccc(Cl)cc3)o2)ccc1Cl | 26.5 | · | -8.7 | -8.7 | 14.7*
N#CC1(NC(=O)COC(=O)C2=COCCO2)CCCCC1 | 1.6 | -0.4 | -5.0 | 4.9 | 18.0*
CC(C)c1ccc(N(CC(=O)NCc2ccc(F)cc2)C(=O)c2snc(C(N)=O)c2N)cc1 | -1.9 | 1.5 | -0.3 | 66.5* | 1.0
COc1ccc(S(=O)(=O)N2CCOCC2)cc1NC(=O)COC(=O)c1[nH]c(C)c(C(C)=O)c1C | -0.5 | 13.2* | -0.8 | 13.9 | -3.3
Cc1ccccc1NC(=O)C1CC(=O)N(c2ccc3c4c(cccc24)CC3)C1 (stereo not given) | 0.8 | · | 25.0* | 17.0 | -1.9
COc1cc(/C=N/Nc2nc3ccccc3[nH]2)ccc1O | 2.1 | 20.1* | 0.2 | -17.4 | 2.0
Cc1ccc(NC(=O)CN2C(=O)S/C(=C\c3cc(C)n(-c4cccc(C(=O)O)c4)c3C)C2=O)cc1 | · | 0.8 | -0.4 | -12.2 | 43.3*
O=C(C[C@H]1CC[C@@H]2[C@H](COC[C@@H](O)CN2C(=O)c2ccncc2)O1)NC1CCC1 | -1.1 | -1.1 | · | · | ·
COc1cc(C2Nc3cc(Cl)c(S(N)(=O)=O)cc3S(=O)(=O)N2)cc(OC)c1OC (stereo not given) | · | · | i | -2.5 | -2.0
COc1ccc(/C=N\NC(=O)C2COc3ccccc3O2)cc1O (stereo not given) | · | 5.0 | -0.5 | 0.3 | -1.6
COCc1cc(C)nc(SCc2ccc(Br)cc2)c1C#N | -0.7 | -0.9 | i | 50.3* | -2.4
CCCSc1nc2c([nH]1)c(=O)n(C)c(=S)n2C | · | 10.4* | i | -5.6 | -3.7
COc1ccc(C[C@@H]2CCn3cc(nn3)COC[C@H](C(C)C)NC2=O)cc1 | · | -0.6 | · | · | ·
O=C(O)c1nn(CCOc2cccc(Br)c2)c(=O)c2ccccc12 | 0.6 | -4.0 | -0.5 | 52.3* | -0.7
SMILES | BioA inh | TcdB GH inh | BH1578 lux ind | Yp Topo-I inh | FadD28 FP inh
COc1cc(/C=N/Nc2ccc(Cl)c(C(=O)O)c2)ccc1OC(=O)c1ccco1 | 1.6 | -1.5 | 0.1 | 12.3 | 4.0
COc1cc(/C=N/NC(=O)C2COc3ccccc3O2)ccc1O (stereo not given) | · | 14.1* | i | 2.0 | -5.2
CCS(=O)(=O)c1ccc2oc(Nc3ccc(C(C)(C)C)cc3)nc2c1 | -0.2 | 12.2* | 3.3 | -2.7 | -2.9
CCOC(=O)c1c(-c2ccc(C)s2)csc1NC(=O)c1cccs1 | -2.3 | · | 0.0 | -6.3 | 16.7*
O=S(=O)(Oc1ccccc1-c1ccccc1)c1ccccc1 | -3.3 | 12.3* | i | 17.3 | -0.5
COc1ccc(C)c2sc(NC(=O)c3cccc(N4C(=O)CCC4=O)c3)nc12 | -0.3 | -0.3 | -0.1 | 14.0 | -2.7
O=C(NC(=S)Nc1ccc(N2CCOCC2)cc1)c1ccccc1 | 1.9 | 23.1* | 0.4 | 0.1 | -0.8
COc1ccc(C2CC(C(F)(F)F)n3nc(C(=O)N(C)Cc4cn(C)nc4C)c(Cl)c3N2)cc1 (stereo not given) | 0.9 | · | + | 29.4 | -1.5
C[C@H](CO)N1C[C@H](C)[C@H](CN(C)S(=O)(=O)c2cccs2)Oc2ccc(NC(=O)CCC(F)(F)F)cc2C1=O | -6.4 | -0.6 | · | · | ·
CC(=O)N1CC[C@H]2[C@@H]1c1cc(-c3cccc(F)c3)ccc1N(C)[C@H]2CO | 25.3 | 1.3 | · | · | ·
CC1(C(=O)NCc2ccccc2)Cc2c(-c3cccc(C(N)=O)c3)ccnc2O1 (stereo not given) | 12.3 | 1.7 | 1.0 | 3.6 | -2.8
O=c1ncn(-c2cccc([N+](=O)[O-])c2)c2ccccc12 | -0.6 | -0.7 | 10.8 | -0.1 | -1.1
COc1cc2ccccc2cc1C(=O)OCC(=O)N(CC(C)C)c1c(N)n(Cc2ccccc2)c(=O)[nH]c1=O | -3.1 | 2.4 | -0.6 | 71.2* | 6.1
COc1ccc(C(=O)Oc2ccc(/C=N/Nc3ccc(Cl)c(C(=O)O)c3)cc2OC)cc1 | 4.8 | -2.2 | -0.2 | 1.8 | 9.5*
NS(=O)(=O)c1cc2c(cc1Cl)NCNS2(=O)=O | 1.3 | 0.5 | 23.8* | -4.1 | -0.8
O=C1CSC(=S)N1/N=C/c1ccc(O)c(O)c1O | -0.6 | · | 3.7 | -7.3 | 9.4*
CO[C@@H]1CN(C)C(=O)c2ccc(NC(C)=O)cc2OC[C@H](C)N(C(=O)CN(C)C)C[C@H]1C | -4.1 | · | · | · | ·
Cc1ccc(S(=O)(=O)Oc2cccc(/C=N/n3cnnc3)c2)cc1 | · | 10.5* | i | -2.7 | -5.4
CCOC(=O)[C@@H]1[C@H]2COc3ccc(Br)cc3[C@@H]2N2C(=O)N(c3cccc(F)c3)C(=O)[C@]12C | -0.8 | 10.7* | i | 8.0 | -2.4
O=C(c1ccccc1)N1CC[C@@H]2[C@H]1c1cc(-c3ccc(F)cc3)ccc1N[C@@H]2CO | -4.8 | · | · | · | ·
Cc1cc(C(C)(C)C)cc(CN2CCN(S(=O)(=O)c3cccs3)CC2)c1O | -3.9 | 11.2* | -5.9 | -8.7 | -0.1
C[C@@H]1CN([C@@H](C)CO)C(=O)c2cc(C#Cc3ccccc3F)cnc2O[C@@H]1CN(C)C(=O)c1ccc2c(c1)OCO2 | 0.4 | -0.6 | · | · | ·

High-throughput results deposited in PubChem by Broad Institute.
